An excerpt weighted towards active compounds, which were near 7.8% of everything screened.
MARV entry inh: blocks Marburg virus binding to or entry into cells; Marburg virus pseudotyped entry inhibition, cell reporter; Potency, µM (doses to about 37.8 µM), inactives show top-dose activity change, negative = inhibition, hits mostly inhibitors; 300,000 compounds, 1.8% hits; AID 540276; calls by dose curve; tested in HEK293 cells; further: potency means the concentration at half of the fitted maximal effect
HCMV antiviral: inhibitors of human cytomegalovirus. AID 1259415. activity change, negative = inhibition, % at 57.5 µM. 410,000 compounds, 4.5% hits. HFF cells, HCMV-luciferase reporter, 72 h; stronger effect = lower value; in the data active means activity change below about -60%; inconclusive means no clear call, values can overlap the other calls; inactive means above about -39%
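Two compound doses tested in HFFs infected with HCMV-luciferase, MOI 1 PFU/cell, 72 h at 37C. Lysate luminescence read with OneGlo; data normalized against buffer-only and 10uM Salinomycin inhibitor controls.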
Vaccinia mCherry: inhibitors of vaccinia virus infection (mCherry reporter signal); Vaccinia virus mCherry reporter infection, fluorescence; Potency, µM (series often up to 36.5 µM), without a hit: at the top dose activity change, negative = inhibition, actives largely listed as inhibitors; 310,000 compounds, 0.63% hits; AID 720579; calls by dose curve; tested in A549 cells; further: potency means the concentration at half of the fitted maximal effect; nearly all actives have a fitted effect of over 35% in size
LASV entry inh: inhibitors of Lassa virus binding or cell entry. Potency, µM (highest dose often 37.9 µM), inactives show at the top dose activity change, negative = inhibition, usual class: inhibitors. AID 540256. Lassa virus pseudotype entry inhibition, cell reporter. 300,000 compounds, 1.2% hits; calls by dose curve; tested in HEK293 cells; further: potency means the concentration at half of the fitted maximal effect; nearly all actives have a fitted effect of over 50% in size
HCV inhibitor: blocks hepatitis C virus. Potency, µM (series often up to 41.8 µM), inactives show at the top dose activity change, negative = inhibition, actives largely listed as inhibitors. Huh7.5.1 HCVcc-Cre infection, luciferase reporter, 44 h. 340,000 compounds, 3.4% hits. AID 651820; active means well fitted inhibition curve with a large enough effect; inconclusive means small, poorly fitted or top-dose-only effect, or another doubt; inactive means no such curve, though single readings can be large or run the other way; further: potency means the concentration at half of the fitted maximal effect
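Cells (1,000/well) were plated 4 h before compound, then infected with HCVcc-Cre virus (~0.5 moi). After 44 h further culture, infection was read as luciferase luminescence following a 15 min substrate incubation at room temperature.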
Vaccinia Venus: inhibitors of vaccinia virus (Venus reporter); 330,000 compounds, 0.46% hits; Potency, µM (titrated, usually from 36.5 µM), for the others: at the top dose activity change, negative = inhibition, usual class: inhibitors; Vaccinia virus Venus reporter expression, fluorescence; calls by dose curve; tested in A549 cells; further: potency means the concentration at half of the fitted maximal effect; nearly all actives have a fitted effect of over 30% in size
Starred values were filed as active, the others as inactive; i = inactive; ? = inconclusive; nt = no result shown; [ ] = dose if it differs, or a comment. On the % scale 0 is the no-effect control and ±100 the full control effect.

SMILES	MARV entry inh	HCMV antiviral	Vaccinia mCherry	LASV entry inh	HCV inhibitor	Vaccinia Venus
Cc1ccc(-c2noc(CCCC(=O)NC3CCCC3)n2)cc1	?	-79.8*	-15.8%	-26.3%[46.1 µM]	?	-6.0%
CC(=O)C1=C(c2ccccc2)NC(=O)NC1c1ccccc1 (stereo not given)	nt	-32.3	nt	nt	14.2%	nt
CCC(=O)c1ccc(OCC(=O)Nc2cccc(S(=O)(=O)N(C)c3ccccc3)c2)cc1	nt	?	nt	nt	11.2µM*	nt
Cc1cc(=O)n2c3ccccc3n(CC(O)CN3CCCCC3)c2c1C#N (stereo not given)	?	-87.3*	13.1%	8.4%	?	-6.2%
CCc1c(C(=O)NCCc2cccc(C)c2)[nH]c(C)c1C(C)=O	?	-16.7	-14.7%	3.55µM*	-20.6%	9.6%
COC(=O)CC=C[C@@H](C)[C@@H](C=NO[C@@H](C)c1cn([C@H](CO)Cc2ccccc2)nn1)NS(=O)(=O)c1ccc(C)cc1	-12.7%[14.2 µM]	nt	nt	12.8%[14.3 µM]	nt	nt
Cc1ccc(C(=O)OCC(=O)Nc2cc(Cl)ccc2C#N)o1	nt	4.1	i	nt	nt	-1.8%
Cc1cn2cc(CNC(=O)CN3Cc4ccccc4OC(c4ccccc4F)C3)nc2s1 (stereo not given)	nt	nt	-25.3%	nt	nt	-16.4%
Cc1ccc(N2CCN(C(=O)c3ccccc3)CC2)c(C)c1	-5.8%	56.8	-15.4%	21.5%	-8.5%	-20.5%
COc1ccccc1N1CCN(C(c2cc3cc(C)ccc3[nH]c2=O)c2nnnn2C2CCCC2)CC1 (stereo not given)	?	-4.3	nt	?	-12.3%	nt
CCN(CC)S(=O)(=O)c1ccc2oc(Nc3ccc(OC)cc3)nc2c1	-17.4%	-37.5	?	-21.4%	?	-12.7%
Cc1cc(C)n(-c2nc(NCCO)c3c4c(sc3n2)CCCC4)n1	?	-28.5	nt	?	7.08µM*	?
COc1cc(OC)cc(C(=O)Nc2cc(NC(=O)c3ccco3)ccc2OC)c1	0.2%[46.1 µM]	-27.7	?	-30.1%	10µM*	?
CN1C2CCC1CC(OC(c1ccc(F)cc1)c1ccc(F)cc1)C2 (stereo not given)	nt	nt	-13.7%	nt	nt	-21.5%
C=CCOc1ccccc1CN1CCC(C(=O)Nc2cccc(-c3ccn[nH]3)c2)CC1	nt	-63.7*	nt	nt	?	nt
CS(=O)(=O)c1ncc(Cl)c(C(=O)Nc2ccc3ccccc3c2)n1	8.91µM*	-98.0*	10µM*	?	11.2µM*	?
NC1(C#Cc2ccc3oc(=O)c(-n4cc(-c5ccsc5)nn4)cc3c2)CCCCC1	nt	-72.5*	-14.1%	nt	?	?
Cc1nnn(C23C[C@@H]4C[C@@H](CC(C(=O)N5CCN(c6ccccc6)CC5)(C4)C2)C3)n1	nt	-86.8*	nt	nt	?	nt
Fc1ccc2cc(C3=CCCCC3)ncc2c1	nt	-94.7*	nt	nt	nt	nt
CN(Cc1cccs1)[C@@H]1CC[C@@]23CCCN2C(=O)CCC[C@H]3[C@H]1Cc1ccccc1	nt	-21.5	nt	nt	nt	nt
CO/N=C(\C(=O)N[C@@H]1C(=O)N2C(C(=O)OCOC(=O)C(C)(C)C)=C(/C=C\c3scnc3C)CS[C@H]12)c1csc(N)n1	nt	nt	i	nt	nt	-4.7%
CC(=O)NCC1COc2ccccc2O1 (stereo not given)	nt	2.3	nt	nt	15.6%	nt
CCOCCCN(C)C1CCN(C(=O)c2oc3ccccc3c2NC(=O)c2cccc([N+](=O)[O-])c2)CC1	?	0.0	?	?	14.1µM*	-2.4%
O=c1c2ccccc2c(-c2ccc(O)cc2)nn1-c1cccc(C(F)(F)F)c1	?	?	?	?	?	11.2µM*
CC(C)(C)OC(=O)N/N=C\c1cccnc1	20.1%[46.1 µM]	-10.9	-7.7%	12.9%	-3.8%	-10.4%
SMILES	MARV entry inh	HCMV antiviral	Vaccinia mCherry	LASV entry inh	HCV inhibitor	Vaccinia Venus
O=C(N/N=C/c1ccc[nH]1)c1ccccc1[N+](=O)[O-]	27.1%	?	-14.7%	?	19.6%	-7.0%
COc1ccc(C(=O)N2CCN(c3ccc(NC(=O)c4ccco4)cc3)CC2)cc1	-1.3%	-75.6*	-8.1%	-15.0%	-6.6%	-19.6%
Cc1cc(-c2nn(-c3ccccc3F)cc2CN2CCN(c3ccncc3)CC2)c(C)s1	6.31µM*	-11.2	-4.5%	?	?	-22.5%
c1csc(-c2nnc(NC3CCCCC3)c3ccccc23)c1	?	39.1	?	-16.6%	?	?
COC(=O)Nc1nc(-c2ccccc2)c(C(=O)c2ccccc2)s1	?	?	nt	3.16µM*	?	?
COc1ccc(C(=O)NC(C(=O)NCC2(N3CCCCC3)CCCCC2)C(C)C)cc1 (stereo not given)	nt	-76.4*	nt	nt	19.5%	nt
O=C(CCCc1nc(-c2ccccc2Cl)no1)NC1CCCC1	nt	-73.7*	nt	nt	4.1%	nt
O=C1C2C3c4ccccc4C(c4ccccc43)[C@@H]2C(=O)N1c1cccnc1 (stereo not given in full)	?	-28.2	-13.2%	1.4%	8.4%	-3.9%
Cn1nnnc1SCCCNCc1ccc(-c2ccc(F)c(Cl)c2)o1	?	-9.6	-9.7%	-17.8%[46.1 µM]	nt	-9.4%
CCOc1ccc(C(=O)Nc2nc(C)c(C(=O)OC)s2)cc1	?	21.3	i	24.2%[46.1 µM]	17.8µM*	-13.0%
Cc1ccc(S(=O)(=O)N(C)C)cc1NC(=O)c1cncc(Br)c1	?	?	6.31µM*	?	?	8.91µM*
c1csc(C2=Nn3c(nnc3-c3ccncc3)SC2)c1	-25.9%	-81.4*	nt	-3.5%	-15.8%	-19.0%
C(=N\Nc1nccc(-c2cccnc2)n1)/c1ccccc1	nt	-1.1	nt	nt	12.9%	nt
CCc1ccc(NC(=O)CCc2c(C)n(C)c3cc(-c4ccccc4C)nn3c2=O)cc1	nt	-2.4	-13.4%	-16.0%[46.1 µM]	nt	-9.5%
CCCCc1ccc(Nc2cc(C)nc(-n3nc(C)cc3C)n2)cc1	nt	-96.8*	-1.5%[7.34 µM]	?	nt	-9.8%[7.34 µM]
O=C1C(c2ccncc2)=C(O)c2ccccc21	7.08µM*	67.2	nt	7.94µM*	-0.4%	-20.5%
Cc1cc(C)c(NS(=O)(=O)c2cc(-c3cnc(C4CC4)o3)ccc2C)c(C)c1	nt	-13.1	-8.1%	-17.4%[46.1 µM]	nt	-4.1%
COc1nc(N2CCOCC2)nc(-n2cccc2)n1	?	18.3	nt	9.1%	0.891µM*	nt
Cc1cc(N/N=C/c2ccc(N(C)C)cc2)nc(NCc2ccccc2)n1	nt	-18.5	nt	nt	?	nt
